Measurements reported in PubChem BioAssay (Tox21).
Records with an inconclusive call do not appear. A call without a number means that no potency is given here. The source made the active and inactive calls. The call rests on the fitted dose curve; in most records, active means well fitted activation curve with a large enough effect in the repeat runs; inconclusive means weak or mixed curves; inactive means no such curve, though single readings can be large or run the other way.

Assay: qHTS assay for small molecules that induce genotoxicity in human embryonic kidney cells expressing luciferase-tagged ATAD5 (AID 651632); further: nearly all actives have a fitted effect of over 15% in size
Conditions: HEK293T ATAD5-luciferase induction, 16 h; series mostly up to 83.3 µM
Summary of the method: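 HEK293T cells carrying luciferase-tagged ATAD5 were given compound or DMSO vehicle and incubated 16 hr at 37C, 5% CO2. Luciferase activity was read after 30 min at room temperature with Amplite; a rise signals genotoxic stress.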
Potency means the concentration at half of the fitted maximal effect.

Question: With `CN1CC[C@H](c2c(O)cc(O)c3c(=O)cc(-c4ccccc4Cl)oc23)[C@H](O)C1` as the compound, how does the Potency read?
Answer: inactive

Question: For `c1ccc2occc2c1`, which Potency is on record?
Answer: inactive

Question: Which Potency does the source give for `CC(C)Cc1ccc([C@H](C)C(=O)O)cc1` here?
Answer: inactive

Question: With `CC[N+](CC)(CC)CCC(O)(c1ccccc1)C1CCCCC1` (configuration not stated) as the compound, how does the Potency read?
Answer: inactive

Question: Which Potency does the source give for `O=C1C2CC3CC1CC(O)(C3)C2` here?
Answer: inactive

Question: Which Potency does the source give for `Cc1c(N)nc([C@H](CC(N)=O)NC[C@H](N)C(N)=O)nc1C(=O)N[C@H](C(=O)N[C@H](C)[C@@H](O)[C@H](C)C(=O)N[C@H](C(=O)NCCc1nc(-c2nc(C(=O)NCCCCN=C(N)N)cs2)cs1)[C@@H](C)O)[C@@H](O[C@@H]1O[C@@H](CO)[C@@H](O)[C@H](O)[C@@H]1O[C@H]1O[C@H](CO)[C@@H](O)[C@H](OC(N)=O)[C@@H]1O)c1cnc[nH]1` here?
Answer: inactive

Question: For `CC[C@@]1([C@@H]2O[C@@H]([C@H]3O[C@@](O)(CO)[C@H](C)C[C@@H]3C)C[C@@H]2C)CC[C@H]([C@]2(C)CC[C@]3(C[C@H](O)[C@@H](C)[C@@H]([C@@H](C)[C@@H](OC)[C@H](C)C(=O)O)O3)O2)O1` (stereo in doubt), which Potency is on record?
Answer: inactive

Question: For `CCC(C)(C)c1ccc(CC(C)CN2C[C@@H](C)O[C@@H](C)C2)cc1` (some centres not stated), which Potency is on record?
Answer: inactive

Question: With `O=C1c2ccccc2-c2n[nH]c3cccc1c23` as the compound, how does the Potency read?
Answer: inactive

Question: With `CCCCCCCCCCCCCCCCC(C(=O)O)C(O)(CC(=O)O)C(=O)O` (configuration not stated) as the compound, how does the Potency read?
Answer: inactive

Question: For `CO/N=C(\C(=O)N[C@@H]1C(=O)N2C(C(=O)O)=C(C[N+]3(C)CCCC3)CS[C@H]12)c1csc(N)n1`, which Potency is on record?
Answer: inactive

Question: Which Potency does the source give for `CC1(C)S[C@@H]2[C@H](NC(=O)[C@H](N)c3ccc(O)cc3)C(=O)N2[C@H]1C(=O)O` here?
Answer: inactive

Question: Which Potency does the source give for `CC(C)(C)c1ccc2c(S(=O)(=O)O)c(C(C)(C)C)ccc2c1` here?
Answer: inactive

Question: With `O=C1CCCCCCCCCCCCCC1` as the compound, how does the Potency read?
Answer: inactive

Question: With `C[C@@H]1C(=O)NC2=Nc3cccc(Cl)c3CN21` as the compound, how does the Potency read?
Answer: inactive

Question: Which Potency does the source give for `C=C1C(CCl)(CCl)C2(Cl)C(Cl)C(Cl)C1(Cl)C2(Cl)Cl` (configuration not stated) here?
Answer: inactive

Question: For `CN(C[C@@H](CC[N+]12CCC(C3CCCCC3)(CC1)CC2)c1ccc(Cl)c(Cl)c1)C(=O)c1cc(C(F)(F)F)cc(C(F)(F)F)c1`, which Potency is on record?
Answer: inactive

Question: For `CCOc1ccc([N+](=O)[O-])cc1`, which Potency is on record?
Answer: inactive

Question: Which Potency does the source give for `Cc1cc(CC(C)CC(C)(C)C)n(O)c(=O)c1` (configuration not stated) (tested in a mixture with another compound) here?
Answer: 13.3 µM (active)

Question: With `O=C(Nc1ccccc1)c1cc(Cl)ccc1O` as the compound, how does the Potency read?
Answer: inactive

Question: With `N[C@H](CO)C(=O)O` as the compound, how does the Potency read?
Answer: inactive

Question: Which Potency does the source give for `CC[C@@H](C)[C@H](N)C(=O)O` here?
Answer: inactive

Question: With `CC(C)c1ccc2sc3ccccc3c(=O)c2c1` as the compound, how does the Potency read?
Answer: 4.33 µM (active)

Question: For `CC(=O)N[C@@H](C=O)[C@H](O)[C@H](O)[C@@H](O)CO`, which Potency is on record?
Answer: inactive

Question: Which Potency does the source give for `COc1c(Br)cc(Br)c(C)c1Br` here?
Answer: inactive

Question: For `OCCCNc1ccccc1`, which Potency is on record?
Answer: inactive

Question: With `Cc1ccc2nc(-c3ccc(N)cc3)sc2c1S(=O)(=O)O` as the compound, how does the Potency read?
Answer: 0.85 µM (active)

Question: Which Potency does the source give for `NCc1cccc(C2CCN(C(=O)c3ccc(C#Cc4ccccc4F)o3)CC2)c1` here?
Answer: inactive

Question: With `CN[C@H](CC(C)C)C(=O)N[C@H]1C(=O)N[C@@H](CC(N)=O)C(=O)N[C@H]2C(=O)N[C@H]3C(=O)N[C@H](C(=O)N[C@@H](C(=O)O)c4cc(O)cc(O)c4-c4cc3ccc4O)[C@H](O)c3ccc(c(Cl)c3)Oc3cc2cc(c3O[C@@H]2O[C@H](CO)[C@@H](O)[C@H](O)[C@H]2O[C@H]2C[C@](C)(N)C(O)[C@H](C)O2)Oc2ccc(cc2Cl)[C@H]1O` (some centres not stated) as the compound, how does the Potency read?
Answer: inactive

Question: Which Potency does the source give for `O=C(Cn1cnnn1)N[C@@H]1C(=O)N2C(C(=O)O)=C(CSc3nncs3)CS[C@H]12` here?
Answer: inactive

Question: With `COc1cccc2c1[C@@H]1CN(CCCCn3c(=O)[nH]c4c(sc5ncc(-c6ccccc6)nc54)c3=O)C[C@@H]1CO2` as the compound, how does the Potency read?
Answer: inactive

Question: With `Oc1ccc(Cl)cc1C1CCCC1` as the compound, how does the Potency read?
Answer: inactive

Question: With `CN=C(N)NCCC[C@H](N)C(=O)O` as the compound, how does the Potency read?
Answer: inactive

Question: Which Potency does the source give for `CCSCC` here?
Answer: inactive

Question: With `c1ccc2cc3c4ccccc4c4ccccc4c3cc2c1` as the compound, how does the Potency read?
Answer: inactive

Question: With `Cc1cc(F)ccc1-c1cc(N2CC[C@@H](O)[C@H]2CO)ncc1N(C)C(=O)C(C)(C)c1cc(C(F)(F)F)cc(C(F)(F)F)c1` as the compound, how does the Potency read?
Answer: inactive

Question: For `CC(CNC(=O)c1cccnc1)NC(=O)c1cccnc1` (configuration not stated), which Potency is on record?
Answer: inactive
